The panel holds about 83,000 compounds, 20% with a hit somewhere; the sample as a whole holds those more often.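 Interpretation: 100, growth as untreated; towards 0, rising growth inhibition; 0, no net growth; 0 to -100, cell death. Compounds scoring below 10 were considered active.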 The source made the active and inactive calls.
tested on: SK-MEL-28 melanoma; assay: NCI-60 one-dose screen, 48 h (100 = growth as untreated, 0 = no growth, -100 = all killed); details: 10 µM unless noted

SMILES	growth
[O-]/[N+](=C\c1ccccc1)CC1(O)CCCCC1	106% (inactive)
CC(=O)O[C@H]1[C@H](CC#CC#CC[C@@H]2C[C@]3(C)[C@H]4CC=C5[C@H]6[C@@H](C)[C@H](C)CC[C@]6(C(=O)NCCCCCCCCN)CC[C@@]5(C)[C@]4(C)CC[C@H]3C(C)(C)[C@H]2OC(C)=O)C[C@]2(C)[C@H]3CC=C4[C@H]5[C@@H](C)[C@H](C)CC[C@]5(C(=O)NCCCCCCCCN)CC[C@@]4(C)[C@]3(C)CC[C@H]2C1(C)C	124% (inactive)
N#Cc1c(N)c(C(=O)c2ccc3c(c2)OCCO3)n2c1CCCC2	44% (inactive)
Cc1c(O)c(=O)n(-c2ccccc2)n1C	111% (inactive)
COc1ccc2[nH]c(O)c(/C=c3/ccc4c(c3)N=C(c3ccc(C(F)(F)F)cc3)N=4)c2c1	83.9% (inactive)
COc1ccc(/C=C/C(=O)c2ccc(NC(=O)CSc3nnc(-c4ccc(OC)cc4)n3-c3ccccc3)cc2)cc1	106% (inactive)
N=C(N)c1ccc(-c2ccc(-c3cc(Cl)cc(Cl)c3)o2)nc1	-79.2% (active)
CN(C)c1ccc(N2Cc3ccccc3OC3=C2C(=O)c2c(O)ccc(O)c2C3=O)cn1	-82.8% (active)
COc1ccccc1/C=N\NC(=S)Nc1ccc(F)cc1	78.3% (inactive)
FC(F)(F)C1=NNC(c2ccc3ccccc3c2)=NN1	112% (inactive)
CCCC(CCC)NCC(O)c1cc(-c2ccc(C(F)(F)F)cc2)nc(C(F)(F)F)c1 (centres undefined)	-41.9% (active)
CCOC(=O)c1c(NC(=O)c2ccccc2)sc2c(O)c(CN(CC)CC)ccc12	40% (inactive)
CCOC(C)(c1ccc(Cl)cc1)C1CCNCC1 (centres undefined)	109% (inactive)
O=S(=O)(NCC[C@@H]1C[C@H]1c1ccc2ccccc2c1)c1ccc(C(F)(F)F)cc1	108% (inactive)
CC(CN1CCN(C)CC1)CN1c2ccccc2Sc2ccc(C(F)(F)F)cc21 (centres undefined)	22.4% (inactive)
NC(=S)N/N=C(/c1cccs1)C1CC1	101% (inactive)
COc1cc(C2Nc3ccccc3S2)cc(CN2CCOCC2)c1O (centres undefined)	68.6% (inactive)
O=[N+]([O-])c1cccc([I+]c2ccccc2)c1	61.5% (inactive)
C=CCn1c(SCC(=O)Nc2ccc(/C(C)=N\O)cc2)nnc1-c1cc(-c2ccccc2)nc2ccccc12	86.7% (inactive)
C=CC[C@]1(O)CC[C@H]2[C@@H]3CCc4cc(O)ccc4[C@H]3CC[C@@]21C	101% (inactive)

SMILES	growth
CC(=O)c1c(O)c(C)c(O)c2c1OC1=CC(=O)/C(=C(/C)N)C(=O)C12C (centres undefined)	105% (inactive)
COc1c(B(O)O)cccc1-c1nc2c(F)cc3n[nH]c(C)c3c2c2c1CCCC2	25% (inactive)
CCCCNCC(O)c1cc(-c2ccc(C(F)(F)F)cc2)nc(-c2ccc(C(F)(F)F)cc2)c1 (centres undefined)	-85.3% (active)
Oc1[nH]c2ccc(Cl)cc2c1/C=c1/ccc2c(c1)N=C(c1ccc(F)cc1)N=2	53.7% (inactive)
COc1ccc(C(=O)c2c(N)nc3n2CCCC3)cc1OC	108% (inactive)
CCOC(=O)Nc1ccc2nc(-c3cscn3)[nH]c2c1	53.4% (inactive)
CCOC(=O)C(Nc1ccccc1)C(=O)OCC	111% (inactive)
CN1CCN(Cc2ccc(NC(=O)c3cncc(C#Cc4ncc5ccccn45)c3)cc2C(F)(F)F)CC1	8.57% (active)
COS(=O)(=O)CCN(CCOS(C)(=O)=O)S(C)(=O)=O	99.1% (inactive)
O=C(c1ccccc1)N(CCCCl)C(=O)N(CCCCl)C(=O)c1ccccc1	133% (inactive)
OC(c1cc2cc(Cl)ccc2c2cc(C(F)(F)F)ccc12)C1CCCCN1 (centres undefined)	-90.5% (active)
CC(C)CC(NC(=O)C(CCCN=C(N)N)NC(=O)OCc1ccccc1)C(=O)NC(CNC(=O)/C=C/c1ccccc1)C(C)C (centres undefined)	93.5% (inactive)
CCn1c(CN2CCN(Cc3ccccc3)CC2)nc2cc(NC(=O)c3cccs3)ccc21	-91.2% (active)
COc1cc(C)cc2oc3oc(=O)c(-c4csc(-c5cc6ccccc6oc5=O)n4)cc3c(=O)c12	109% (inactive)
OC(c1cc2c(Cl)cc(Cl)cc2c2cc(C(F)(F)F)ccc12)C1CCCCN1 (centres undefined)	-75.4% (active)
N#CC1=C(N)Oc2nc[nH]c(=O)c2C1c1cccs1 (centres undefined)	102% (inactive)
Cc1cc(C)cc(Nc2cc(C)nc3nc(C(F)(F)F)nn23)c1	50.8% (inactive)
Cc1ccc(N2C3c4ccccc4N(S(=O)(=O)c4ccc(C)cc4)C2c2ccccc2N3S(=O)(=O)c2ccc(C)cc2)cc1	99.3% (inactive)
CCOC(=O)c1ccc(NC(=O)NC2=NCCS2)cc1	87.3% (inactive)
